# This is one part of the list. The hit rate among all sequences tested is not known here.
# B1: VH:VL chains; a variant is named by its letters at X, in order (parent)
# chain 1: QVQLVQSGAEVKKPGASVKVSCKASGYTFTDYXMHWVRQAPGQGLEWMGXVNPNXXXTTYNQKFEGRVTMTTDTSTSTAYMELRSLRSDDTAVYYCARXNXLDXWGQGTTVTVSS
# chain 2: DIQMTQSPSSLSASVGDRVTITCSVSSSVSSIYLHWYQQKPGKAPKLLIYSTSNLASGVPSRFSGSGSGTDFTLTISSLQPEDFATYYCQVYSGYPLTFGGGTKVEIK
# Variants of: B1
# Experiment: yeast display scFab, FACS + sequencing
# Details: with MET
# Method in brief: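 For FACS, yeast displaying a heavy-chain CDR mutant scFab library were labelled with 1 nM HGFR-Fc and anti-Myc (PBSB, 1% milk, 3 h, room temperature), and the top 50% antigen-positive cells were gated. Input and round-3 sorted populations were deep sequenced in two replicates. The binding call was positive for sequences occurring in both antigen-positive samples and negative for sequences occurring only in input.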
row,Variant,antigen binding call
1,AARADSSA,no binding
2,VGGGADVA,no binding
3,VTTKSAAA,no binding
4,YTGTSDAV,no binding
5,VTKTGDAV,binds
6,YTKTGDAV,binds
7,VTGTGDAV,no binding
8,YTERGDAV,no binding
9,VTAGSDAV,no binding
10,VTKTGDVA,no binding
11,VTKTGAAA,binds
12,DKEGGYSV,no binding
13,DAKEGSLD,no binding
14,SAAGADWS,no binding
15,YRTAGAGV,binds
16,YRTADVGV,no binding
17,YRTAGSGV,binds
18,FAGGGDLV,no binding
19,VKAAGSVD,no binding
20,VKARGSGD,binds
21,VKGKDSGD,no binding
22,FTETGSVD,no binding
23,VTGTGSGD,no binding

row,Variant,antigen binding call
1,VEGGGSVD,no binding
2,FKARGSVD,binds
3,VKARGSVD,binds
4,VEEEGSVD,no binding
5,VKERGSVD,binds
6,VTGTGYVF,no binding
7,FRGKGASS,binds
8,YRGKGAAS,binds
9,FRGKGAAS,binds
10,FRGKGAGY,binds
11,VTGEDDGD,no binding
12,DAKENAGD,no binding
13,VAKEGAWV,no binding
14,VEARNAGA,no binding
15,DEGGTDVA,no binding
16,SAEATDLY,no binding
17,FAKAGFVA,no binding
18,FRGKGAGS,binds
19,FRGKGAVS,binds
20,YRGKGAVS,binds
21,YRRRGALF,binds
22,YRRRGSLF,binds
23,YKEGDSGV chain 1 R87K,no binding

row,Variant,antigen binding call
1,YKGRGALA,binds
2,FKEGGSAA,no binding
3,FKGRGSLA,binds
4,YKGGDDLA,no binding
5,YAGRGDLA,no binding
6,SKGRGALA,binds
7,SKERGDVA,no binding
8,STGRAALA,no binding
9,YKGRGSLA,binds
10,VEEEGDWD,no binding
11,SKGRSDGA,no binding
12,DKEEDSLA,no binding
13,SKGRSSLA,binds
14,VKGRSDSA,no binding
15,YKKGGSLA,binds
16,FKRAGSLA,binds
17,YGKGGDLA,no binding
18,VGGTSDWA,no binding
19,SRGRGYGD,no binding
20,SRGRGAVD,binds
21,SGGKNSVD,no binding
22,SRGRGSVD,binds
23,SRTGSDVD,no binding

row,Variant,antigen binding call
1,SGEGGAAV,no binding
2,VRGRGVSY,no binding
3,YRGRGALF,binds
4,YRGRGVLF,binds
5,VRGRGALF,binds
6,AARADDWV,no binding
7,FTEEGDGA,no binding
8,DAGEAFSF,no binding
9,AGGGNDGV,no binding
10,FRGRGSAF,binds
11,FRGRSSAF,binds
12,YEERSDAF,no binding
13,SAEGDAAD,no binding
14,ARAASAGA,no binding
15,DAARGAAA,no binding
16,SRARGAAA,binds
17,SGEGGAGA,no binding
18,SRARGAGA,binds
19,SRGRGFAA,no binding
20,SEEGTDWD,no binding
21,VATGDDVD,no binding
22,FKTKNYAD,no binding
23,DKEGGDVV,no binding

row,Variant,antigen binding call
1,FRGESAAA,binds
2,FTGTGSGA,no binding
3,FRGRDYGA,no binding
4,FRGESSGA,binds
5,FRGESAGA,binds
6,YAAGSDVY,no binding
7,DGGKNDGD,no binding
8,DGTGGAGA,no binding
9,DTGGDAGV,no binding
10,DATGGDVV,no binding
11,FTEEGDGV,no binding
12,YRAKSSGV,binds
13,YAEESSGV,no binding
14,YRAGSSGV,binds
15,YRAESSGV,binds
16,VAGAGDVV,no binding
17,FARKSFGS,no binding
18,YRKRGSSA,binds
19,YRRRGSVA,binds
20,YRRRGSSA,binds
21,YAKRGSWA,no binding
22,DEGGTSLD,no binding
23,YKAGDAGD,binds

row,Variant,antigen binding call
1,YKAEDVGD,no binding
2,YKAKGAGD,binds
3,YKARGAAD,binds
4,YKAKGAAD,binds
5,VEAGDAGD,no binding
6,VTAGDAGD,no binding
7,YKGKGDAD,no binding
8,FAEGDDVV,no binding
9,ARARGSWV,binds
10,FTTGGSAV chain 1 M48I,no binding
11,FRGRGSLV,binds
12,FRKRGSAV,binds
13,ARAAGDWV,no binding
14,AEAGDAVV,no binding
15,AEERDSVV,no binding
16,ARAKTSWV,no binding
17,FRKAAVAV,no binding
18,ARAGGSVV,binds
19,SEARSYLV,no binding
20,SEARSDVD,no binding
